Assay [1] is described as follows: Nuclear factor erythroid 2-related factor 2/antioxidant responsive element (Nrf2/ARE) small molecule agonists: qHTS cell viability counter screen in human keratinocytes (AID 1919968; active = well fitted cell-killing curve with a large enough effect in the repeat runs; note: nearly all actives have a fitted effect of over 55% in size). The essentials:
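Cells of the KeratinoSens line were plated at 1,500 per well and left for 5 h before compound transfer from DMSO stocks. After a 23 h incubation (37 C, 5% CO2), CellTiter-Fluor was added. Signal was taken as fluorescence intensity 1 h later.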

Assay [2] in a line: Nuclear factor erythroid 2-related factor 2/antioxidant responsive element (Nrf2/ARE) small molecule agonists: luciferase reporter gene qHTS assay in human keratinocytes (AID 1919969). Note: nearly all actives have a fitted effect of over 35% in size. Note: potency is the fitted concentration of half-maximal effect.
For assay [3], the target named is Gonadotropin-releasing hormone receptor (Homo sapiens) (UniProt P30968). Nature of the assay: Human gonadotropin-releasing hormone receptor (GnRHR) small molecule agonists, calcium flux assay in GnRHR-HEK293 cells (AID 1920063). Note: nearly all actives have a fitted effect of over 35% in size. The essentials: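 Compounds dissolved in DMSO are pin-transferred onto dye-loaded GnRHR-HEK293 cells, which were seeded 18 h before at 37 C/5% CO2. Calcium signal is read as fluorescence intensity at 1 s intervals for 3 min.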
A general note: Calcium flux is commonly read through the fluorescence of an indicator in the cells.

The nature of assay [4]: p53 small molecule agonists, cell-based qHTS assay with human liver microsomes (AID 1963577).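 Note: p53 response element beta-lactamase reporter cells with liver microsomes plus NADPH.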 Summed up: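 16 h, 37 C exposure of p53RE-bla cells to compounds with human liver microsomes and NADPH (0.5 mg/mL final each); detection via LiveBLAzer mixture, 2 h dark at room temperature.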
(Quantitative high-throughput screening tests each substance at several concentrations.)

A short description of assay [5]: p53 small molecule agonists, cell-based qHTS assay with rat liver microsomes (AID 1963578). Summed up:
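With rat liver microsomes and NADPH present (0.5 mg/mL final each), p53RE-bla cells are treated with compound for 16 h at 37 C. LiveBLAzer detection mixture is then applied for 2 h at room temperature in the dark.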

Assay [6] is described as follows: p53 small molecule agonists, cell-based qHTS assay with human liver microsomes: qHTS cell viability counter screen (AID 1963579). Note: nearly all actives have a fitted effect of over 45% in size. The essentials: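 In this multiplexed counter screen, the reporter plates were subsequently treated with CellTiter-Glo so that cell viability, reflected by luminescence, could be recorded for p53RE-bla cells dosed 16 h with compounds under microsomal activation (HLM and NADPH).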

Assay [7] is described as follows: p53 small molecule agonists, cell-based qHTS assay with rat liver microsomes: qHTS cell viability counter screen (AID 1963580). Note: nearly all actives have a fitted effect of over 45% in size. The essentials:
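Cytotoxicity counter screen: intracellular ATP read by CellTiter-Glo luminescence in the p53 reporter wells. HCT-116 p53RE-bla cells were treated for 16 h at 37 C alongside rat liver microsomes and NADPH, each 0.5 mg/mL final.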

Assay [8] in a line: p53 small molecule agonists, cell-based qHTS assay: qHTS cell viability counter screen (AID 1963581). Note: nearly all actives have a fitted effect of over 45% in size. The essentials:
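ATP content measured by luminescence in HCT-116 p53RE-bla cells treated 16 h at 37 C, same wells as the reporter screen.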

Assay [9] is described as follows: p53 small molecule agonists, cell-based qHTS assay (AID 1963582; active = well fitted activation curve with a large enough effect in the signal ratio in the repeat runs, not every such curve was filed as active; the % refers to the signal ratio). The essentials:
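16 h compound exposure (37 C) of p53 response element–bla cells, preceded by 5 h recovery at 37 C/5% CO2; read-out via LiveBLAzer B/G FRET substrate, 2 h RT, fluorescence intensity.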

Assay [10] has as its target 5-hydroxytryptamine receptor 2A (Homo sapiens) (UniProt P28223). The assay can be described thus: 5-hydroxytryptamine receptor 2A (HTR2A) small molecule antagonists, cell-based qHTS assay (AID 1963586). Note: nearly all actives have a fitted effect of over 45% in size. The essentials: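 CHO cells stably expressing human HTR2A were plated for 18 h at 37 C, then loaded with calcium dye for 1 h. Compounds were preincubated 5 min at room temperature before DOI (4 nM solution) was added. Kinetic fluorescence was read for 3 min.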

The target is the same in assay [11]. Nature of the assay: 5-hydroxytryptamine receptor 2A (HTR2A) small molecule agonists, cell-based qHTS assay (AID 1963587). Note: nearly all actives have a fitted effect of over 30% in size. The essentials:
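Kinetic calcium-flux fluorescence (2 min, 1 sec intervals) after compound addition in agonist mode. HTR2A-CHO cells were cultured 18 h, then dye-loaded 1 h at 37 C.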

For assay [12], the target named is Muscarinic acetylcholine receptor M1 (Homo sapiens) (UniProt P11229). Nature of the assay: Cholinergic receptor muscarinic 1 (CHRM1) small molecule antagonists, cell-based qHTS assay (AID 1963588). Note: nearly all actives have a fitted effect of over 40% in size. The essentials: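 Compounds were tested at 15 concentrations in three independent runs. Dye-loaded CHRM1-CHO cells were exposed 5 min at room temperature before stimulation by acetylcholine added at 50nM. Intracellular calcium was read kinetically on FDSS for 3 min.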

The target is the same in assay [13]. The assay can be described thus: Cholinergic receptor muscarinic 1 (CHRM1) small molecule agonists, cell-based qHTS assay (AID 1963589). Note: nearly all actives have a fitted effect of over 35% in size. The essentials:
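Homogeneous fluorescence calcium flux, agonist mode. Human M1-expressing CHO cells; compound dosed at 15 concentrations, three independent runs; signal sampled every 1 sec.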

Assay [14] is described as follows: cAMP Responsive Elements (CRE) small molecule antagonists, cell-based qHTS assay (AID 1963591; active = well fitted inhibition curve with a large enough effect in the signal ratio in the repeat runs, not every such curve was filed as active; the % refers to the signal ratio). The essentials: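 First, CRE-bla HEK293T cells settled 18 h at 37 C. Next, compound and 0.25 uM final NKH477 were applied for 3 h. Last, LiveBLAzer B/G substrate was loaded for 2 h at room temperature.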
Assay [15] addresses Beta-2 adrenergic receptor (Homo sapiens) (UniProt P07550). The assay can be described thus: Adrenergic beta2 receptor (ADRB2) small molecule antagonists, cell-based qHTS assay (AID 1963592). Note: series mostly up to about 92 µM; nearly all actives have a fitted effect of over 50% in size. Summed up:
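Assay format: CHO-ADRB2 cells, 18-20hr seeding at 37C/5% CO2, then compound plus 1nM isoproterenol agonist mix for 0.5hr RT. Homogeneous time-resolved fluorescence cAMP detection after 1hr, expressed as 665/615 nm ratio.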

For assay [16] the target is unchanged. Nature of the assay: Adrenergic beta2 receptor (ADRB2) small molecule agonists, cell-based qHTS assay (AID 1963593).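 Note: CHO cells stably overexpressing human ADRB2.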 The essentials:
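CHO cells stably over-expressing ADRB2 were plated overnight at 37C, then dosed with compounds plus a stimulation mix containing 100uM IBMX and 25uM Ro-20-1724 for 0.5hr at room temperature. cAMP was measured by HTRF competition, 1hr.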

In assay [17] the target is D(2) dopamine receptor (Homo sapiens) (UniProt P14416). The assay can be described thus: Dopamine D2 receptor (DRD2) small molecule antagonists, cell-based qHTS assay (AID 1963595; active = well fitted inhibition curve with a large enough effect in the signal ratio in the repeat runs, with a control signal flat; the % refers to the signal ratio). The essentials:
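Antagonist mode in DRD2-HEK293 cells: after compound addition with 0.1 mM Ro20-1724, cells received quinpirole (12 nM) and NKH477 (200 nM) for 30 min at room temperature; HTRF cAMP read after 1 h detection.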

Assay [18] can be described thus: G protein-coupled receptor (GPCR) small molecule agonists, calcium flux assay: HEK293 wild type cell line counter screen (AID 1920065). The essentials: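 Tox21 10K compounds, 15 concentrations each in triplicate, pin-transferred in DMSO onto dye-loaded cells; kinetic read at 480/540 nm for 3 min, 1 s intervals.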
Assay [19] in a line: cAMP Responsive Elements (CRE) small molecule agonists, cell-based qHTS assay (AID 1963590). The essentials:
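HEK 293T cells stably bearing CRE-bla were plated at 2,000 cells per well and rested 18 h. Compounds, positive controls or DMSO were added for 3 h at 37 C. LiveBLAzer B/G substrate was then loaded for 2 h at room temperature.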

The target in assay [20] is D(2) dopamine receptor (Homo sapiens) (UniProt P14416). The assay can be described thus: Dopamine D2 receptor (DRD2) small molecule agonists, cell-based qHTS assay (AID 1963594). Note: nearly all actives have a fitted effect of over 35% in size. The essentials: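 cAMP accumulation in DRD2-HEK293 cells measured by HTRF after 1 h detection; compounds added 10 min before NKH477 (200nM […]) forskolin-analogue stimulation, 30 min at room temperature, with Ro20-1724 present at 0.1 mM final.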

Here are results for seven compounds from PubChem BioAssay (Tox21).

Results filed as inconclusive are left out. Calls of active or inactive are those of the source. Unless noted, calls come from the whole dose curve.

Sequence of Gonadotropin-releasing hormone receptor (Homo sapiens) (P30968 whole entry, looked up): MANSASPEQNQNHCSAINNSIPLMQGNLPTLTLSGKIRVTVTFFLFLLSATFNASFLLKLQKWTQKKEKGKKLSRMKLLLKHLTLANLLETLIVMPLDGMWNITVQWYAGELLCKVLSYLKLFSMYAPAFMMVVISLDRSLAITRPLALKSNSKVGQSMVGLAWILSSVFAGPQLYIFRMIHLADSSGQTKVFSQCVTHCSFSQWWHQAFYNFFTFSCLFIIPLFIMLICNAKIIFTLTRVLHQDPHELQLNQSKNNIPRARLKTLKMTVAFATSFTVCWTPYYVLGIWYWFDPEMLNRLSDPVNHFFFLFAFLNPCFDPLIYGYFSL
Sequence of Beta-2 adrenergic receptor (Homo sapiens) (P07550 whole entry, looked up): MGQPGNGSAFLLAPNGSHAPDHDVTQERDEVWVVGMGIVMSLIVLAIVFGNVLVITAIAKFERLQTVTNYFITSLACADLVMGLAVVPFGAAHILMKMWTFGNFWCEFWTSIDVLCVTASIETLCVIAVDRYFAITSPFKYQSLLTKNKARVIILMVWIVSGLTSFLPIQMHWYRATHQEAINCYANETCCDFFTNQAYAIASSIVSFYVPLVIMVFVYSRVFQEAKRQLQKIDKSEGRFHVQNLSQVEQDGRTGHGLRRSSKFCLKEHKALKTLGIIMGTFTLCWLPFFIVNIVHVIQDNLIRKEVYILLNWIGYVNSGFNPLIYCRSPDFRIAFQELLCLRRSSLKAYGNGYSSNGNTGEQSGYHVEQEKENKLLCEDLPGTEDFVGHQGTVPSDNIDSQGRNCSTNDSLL
Sequence of D(2) dopamine receptor (Homo sapiens) (P14416 whole entry, looked up): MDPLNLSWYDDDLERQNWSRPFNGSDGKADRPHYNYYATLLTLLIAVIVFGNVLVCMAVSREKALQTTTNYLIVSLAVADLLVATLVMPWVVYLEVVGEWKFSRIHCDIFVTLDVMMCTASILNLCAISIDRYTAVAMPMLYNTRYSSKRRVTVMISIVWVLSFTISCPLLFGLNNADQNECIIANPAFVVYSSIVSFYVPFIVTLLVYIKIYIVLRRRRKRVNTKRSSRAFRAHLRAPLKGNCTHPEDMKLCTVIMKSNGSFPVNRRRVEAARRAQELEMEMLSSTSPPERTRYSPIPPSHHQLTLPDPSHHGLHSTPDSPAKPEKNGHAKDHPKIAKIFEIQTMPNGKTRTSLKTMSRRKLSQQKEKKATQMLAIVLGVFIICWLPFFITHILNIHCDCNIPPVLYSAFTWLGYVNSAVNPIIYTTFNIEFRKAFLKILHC
Sequence of 5-hydroxytryptamine receptor 2A (Homo sapiens) (P28223 whole entry, looked up): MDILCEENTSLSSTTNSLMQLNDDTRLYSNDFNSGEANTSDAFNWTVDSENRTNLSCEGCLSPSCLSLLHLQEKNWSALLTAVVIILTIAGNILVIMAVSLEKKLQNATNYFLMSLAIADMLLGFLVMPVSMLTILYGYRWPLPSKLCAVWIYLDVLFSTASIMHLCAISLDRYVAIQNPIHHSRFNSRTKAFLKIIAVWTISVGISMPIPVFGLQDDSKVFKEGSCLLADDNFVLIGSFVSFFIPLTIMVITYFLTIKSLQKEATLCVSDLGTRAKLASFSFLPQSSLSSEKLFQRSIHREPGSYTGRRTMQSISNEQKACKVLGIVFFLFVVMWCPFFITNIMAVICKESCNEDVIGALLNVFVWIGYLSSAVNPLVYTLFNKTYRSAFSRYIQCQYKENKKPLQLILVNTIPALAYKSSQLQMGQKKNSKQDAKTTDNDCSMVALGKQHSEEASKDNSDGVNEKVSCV
Sequence of Muscarinic acetylcholine receptor M1 (Homo sapiens) (P11229 whole entry, looked up): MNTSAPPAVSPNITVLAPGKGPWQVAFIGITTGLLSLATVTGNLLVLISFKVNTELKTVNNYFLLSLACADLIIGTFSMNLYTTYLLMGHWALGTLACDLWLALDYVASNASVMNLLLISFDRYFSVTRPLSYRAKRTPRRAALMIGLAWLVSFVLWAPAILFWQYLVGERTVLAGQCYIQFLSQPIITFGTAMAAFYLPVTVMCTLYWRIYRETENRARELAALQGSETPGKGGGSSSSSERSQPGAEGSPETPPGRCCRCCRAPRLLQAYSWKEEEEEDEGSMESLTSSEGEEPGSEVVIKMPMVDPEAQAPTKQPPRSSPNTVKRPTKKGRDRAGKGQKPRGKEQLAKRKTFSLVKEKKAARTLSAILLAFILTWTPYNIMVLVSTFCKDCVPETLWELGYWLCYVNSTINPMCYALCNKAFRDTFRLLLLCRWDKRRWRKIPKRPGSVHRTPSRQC

With `CC(=O)/C=C/C1C(C)=CCC(C)C1(C)C` (stereo unspecified), the Potency result in assay [1], in assay [2], in [3], in assay [4], in assay [5] and in assay [6] was “inactive” in each case. In addition, the Potency entry in assay [7], in assay [8], in assay [9], in assay [10], in assay [11] and in assay [12] was “inactive” throughout. In addition, the Potency entry in assay [13], in assay [14], in assay [15], in [16] and in assay [17] was “inactive” each time.

In the case of `CC(O)C(CO)C(C)O` (stereo unspecified), the Potency entry in assay [1], in assay [2], in assay [18], in [4], in assay [5] and in assay [6] was “inactive” each time. Besides, the Potency entry in assay [7], in [8], in [9], in assay [10], in [11] and in [12] was “inactive” throughout. The Potency result in assay [13], in assay [19], in [14], in assay [15], in [16] and in [20] was “inactive” throughout. The Potency entry in assay [17] was “inactive”.

Regarding `C=C(C)C(=O)OCCCCCCCC(C)C`, the Potency result in assay [1], in assay [2], in [18], in [4], in assay [5] and in [6] was “inactive” in each case. In addition, the Potency entry in assay [7], in assay [8], in assay [9], in assay [10], in assay [11] and in [12] was “inactive” throughout. For the same compound, the Potency result in assay [13], in assay [19], in assay [14], in assay [15], in assay [20] and in [17] was “inactive” each time.

Regarding `CC(=O)S[C@H](C(=O)N[C@H]1Cc2ccccc2[C@H]2CCC[C@@H](C(=O)O)N2C1=O)C(C)C`, the Potency result in assay [1], in assay [2], in assay [3], in assay [4], in assay [5] and in assay [6] was “inactive” in each case. Further, the Potency entry in [7], in [8], in assay [9], in [10], in assay [11] and in assay [13] was “inactive” each time. Further, the Potency result in [14], in [15], in [16] and in [20] was “inactive” throughout.

As to `C=CC(=O)NCOCC(C)C`, the Potency entry in assay [1], in [2], in [3], in assay [4], in assay [5] and in assay [6] was “inactive” throughout. Also, the Potency entry in [7], in assay [8], in [9], in [10], in assay [11] and in assay [12] was “inactive” throughout. For the same compound, the Potency entry in assay [13], in [14], in assay [16], in [20] and in [17] was “inactive” in each case.

Consider `c1ccc(SCCSc2ccccc2)cc1`, for which the Potency result in assay [1], in assay [18], in [4], in assay [6], in assay [7] and in [8] was “inactive” throughout. Moreover, the Potency entry in assay [9], in [10], in [11], in assay [12], in [13] and in assay [14] was “inactive” in each case. Moreover, the Potency entry in [15], in [20] and in assay [17] was “inactive” in each case. Moreover, the Potency in assay [2] was 12.1 µM (active).

As for `Nc1ccc(NCCO)c([N+](=O)[O-])c1`, the Potency entry in assay [1], in assay [2], in assay [18], in assay [4], in [5] and in assay [6] was “inactive” throughout. The Potency result in assay [7], in [8], in assay [10], in assay [12], in assay [13] and in assay [19] was “inactive” in each case. For the same compound, the Potency entry in assay [14] is “inactive”.
